Assay outcomes: PubChem, National Center for Advancing Translational Sciences (NCATS)
RE007 growth inh – less growth of the S. pombe RE007 Vpr strain; S. pombe RE007 Vpr strain, BacTiter-Glo ATP luminescence, 24 h; Potency, µM (titrated, usually from 92.2 µM), for inactives: top-dose activity change, negative = less growth, usual class: inhibitors; actives 0.21% (n = 360,000); AID 651644; active means well fitted falling curve with a large enough effect; inconclusive means small, poorly fitted or top-dose-only effect; inactive means no such curve, though single readings can be large or run the other way; further: on the % scale 0 is the no-effect control and ±100 the full control effect; nearly all actives have a fitted effect of over 50% in size
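Fission yeast RE007 carrying one integrated HIV-1 vpr copy, seeded at OD 0.01 in PMG+AL medium with 23 nL pinned compound. Grown 24 h at 30 degrees; viability read by BacTiter-Glo luminescence after 5 min.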
SARS PLpro yeast – SARS-CoV PLP inhibition in yeast; actives 0.19% (n = 330,000); Potency, µM (titrated, usually from 32.9 µM), for inactives: top-dose activity, positive = growth rescue, actives largely listed as activators; S. cerevisiae expressing SARS-CoV PLpro, growth rescue; calls by dose curve; further: 0% is about no effect; nearly all actives have a fitted effect of over 55% in size
Pf growth 48h – inhibits P. falciparum growth in the first generation, 48 h | P. falciparum luciferase growth in erythrocytes, 48 h | Potency, µM (top dose mostly 28.7 µM), for the others: top-dose activity change, negative = inhibition, hits mostly inhibitors | actives 5.9% (n = 310,000) | AID 504832; further: on the % scale 0 is the no-effect control and ±100 the full control effect
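Luminescence readout; reporter = integrated firefly luciferase in P. falciparum. RBC culture at 2% hematocrit, 0.1% parasitemia final, 37 C/5% CO2; decreased signal taken as growth inhibition.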
NS1 inh – influenza NS1 inhibition. Potency, µM (series often up to 46.1 µM), for inactives: at the top dose activity, positive = more growth. actives 0.4% (n = 270,000). AID 2326; calls by dose curve; further: actives are rising curves; nearly all actives have a fitted effect of over 50% in size
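S. cerevisiae expressing influenza A NS1, grown in glucose, washed, then diluted 1:100 into pH 6.0 -URA galactose medium with 23 nl compound. Growth recovery read as OD600; NS1-free strain serves as control.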
Pf growth 96h – P. falciparum growth inhibition at 96 hours; P. falciparum luciferase reporter growth, 96 h; Potency, µM (series often up to 28.7 µM), without a hit: top-dose activity change, negative = inhibition, hits mostly inhibitors; actives 6.9% (n = 320,000); further: on the % scale 0 is the no-effect control and ±100 the full control effect
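Luminescence readout: decreased luciferase signal marks inhibited growth of reporter-expressing P. falciparum in infected red cells (2% hematocrit, 0.05% parasitemia final), exposed to compound two generations (96 h, 37 C, 5% CO2).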
Numbers without * were called inactive; ? = inconclusive; · = no result shown; [ ] = another dose, or the depositor's remark. Hits are enriched below; roughly 9.5% of the tested compounds scored in any of these assays. Unless noted, the call rests on the fitted dose curve; in most records, active means well fitted inhibition curve with a large enough effect; inconclusive means small, poorly fitted or top-dose-only effect, or another doubt; inactive means no such curve, though single readings can be large or run the other way. Potency means the concentration at half of the fitted maximal effect.

SMILES | RE007 growth inh | SARS PLpro yeast | Pf growth 48h | NS1 inh | Pf growth 96h
COc1ccccc1CN(Cc1cc2cc3c(cc2[nH]c1=O)OCCO3)Cc1nnnn1Cc1ccco1 | -8% | -4% | ? | 14% | 1µM*
O=C(SCc1cccc2ccccc12)c1ccc(Cl)cc1 | · | · | · | -3% | ·
C/C(=N/NS(=O)(=O)c1cc(C)ccc1C)c1ccncc1 | 9% | -1% | -10% | 7% | 12µM*
COc1cc(C(=O)NC(c2ccccc2)c2ccccc2)cc(OC)c1OC | -2% | -7% | ? | 7% | -11%
O=C1CC(N2CCN(Cc3ccccc3)CC2)C(=O)N1c1ccccc1 (stereo unspecified) | -5% | -5% | 10% | 2% | 324%
C=CCNC(=S)Nc1sc2c(c1C(=O)OCC)CCN(C(=O)OCC)C2 | 19% | · | 13µM* | 10% | ?
C(=N\Nc1nc2ccccc2s1)/c1ccc2c(c1)OCO2 | -1% | 1% | 281% | 16% | ?
CS(=O)(=O)c1ccc(/C=N\NC(N)=S)cc1 | · | · | · | -4% | ·
CCC(=O)N1CCc2cc(S(=O)(=O)NCCC(=O)NCc3ccccc3OC)ccc21 | -1% | -3% | 4% | -3% | ?
COc1ccc(NC(=O)C2CCCN(C(=O)Nc3ccc(OC)cc3)C2)cc1 (stereo unspecified) | -17% | -2% | 22% | 4% | 10µM*
Cc1ccc(-c2nc(CS(=O)(=O)CC(=O)N3CCCCCC3)c(C)o2)cc1 | 8% | 7% | 3% | -4% | ?
CSc1ccc(CN(C)C(=O)CCNS(=O)(=O)c2ccc(C)c(C)c2)cc1 | -17% | 2% | 3.7µM* | · | ?
COCCCN1C(=O)C(CC(=O)NCCN2CCOCC2)CC(C(=O)N2CCOCC2)=C1C (stereo unspecified) | -5% | · | · | · | ·
Cc1ccc(C2=NC(C)(C)N=C2SCC(=O)Nc2ccc(Cl)cc2)cc1 | 9% | -46% | · | -143% | 4.1µM*
CCOC(=O)c1c(NC(=O)CSc2nc3ccccc3o2)sc(C(C)=O)c1C | 21% | -5% | 33% | 14% | 49%
O=C(c1ccc(CN2CCc3ccccc3C2)cc1)N1CCN(c2ccccc2)CC1 | 3% | -11% | 23% | 4% | 13%
Cc1ccc(CNC(=O)c2nnn(CC(=O)Nc3cc(C)cc(C)c3)c2N)cc1 | 4% | -3% | 36% | -11% | 2.1µM*
CCN(c1ccc2c(c1)OCO2)S(=O)(=O)c1cc(Br)cc2c1N(C(C)=O)CC2 | 0% | -14% | ? | 2% | 9.3µM*
Cc1ccc(S(=O)(=O)N[C@H](C(=O)OCC(=O)NC(=O)C2CCCCC2)C(C)C)cc1 | -9% | 2% | · | · | ·
COCc1c(C(=O)OCC(=O)N2c3ccccc3NC(=O)C2(C)C)oc2ccccc12 | 10% | -13% | ? | -7% | 12µM*
CC(=O)NC(CC(=O)NC1CCCc2ccccc21)c1ccccc1 (stereo unspecified) | -17% | 0% | -16% | 3% | 0%
O=C(CCN1CCN(c2ccccc2)CC1)Nc1ccc2c(c1)OCO2 | -23% | -7% | ? | 1% | 16%
Cc1c(NC(=O)CSc2ccc3ccccc3n2)c(=O)n(-c2ccccc2)n1C | 1% | -6% | 1% | · | -5%
Cc1cccc(N(CC(=O)NC(C)C)C(=O)CCC(=O)Nc2nccs2)c1 | 39% | -2% | 9.3µM* | 7% | ?
N#Cc1ccccc1OCC(=O)Nc1cccc(S(=O)(=O)N2CCCCCC2)c1 | 20% | -2% | 13µM* | · | ?
SMILES | RE007 growth inh | SARS PLpro yeast | Pf growth 48h | NS1 inh | Pf growth 96h
Cc1ccccc1CC1(CO)CCCN(C(=O)CCN2CCCO2)C1 (stereo unspecified) | -9% | -4% | 5% | 8% | 2.6µM*
CC(C)CNC(=O)c1ccccc1NC(=O)CN(c1ccccc1)S(=O)(=O)N(C)C | 6% | 0% | 10µM* | -5% | -1%
COc1ccc(S(=O)(=O)N(C)C[C@H]2Oc3c(NS(=O)(=O)c4cn(C)cn4)cccc3C(=O)N([C@H](C)CO)C[C@@H]2C)cc1 | 15% | -28% | · | · | ·
CC(C)CN(C(=O)CCCOc1ccc(Cl)cc1Cl)c1c(N)n(Cc2ccccc2)c(=O)[nH]c1=O | 1% | -2% | 12µM* | · | ?
COc1ccc(N2CCN(C3CCCN(C(=O)c4ccoc4)C3)CC2)cc1 (stereo unspecified) | 9% | 0% | ? | -8% | ?
CCOC(=O)c1sc2nc3n(c(=O)c2c1C)CCC3 | 2% | 23% | 26% | -13% | 37%
CC(NC(c1ccccc1)c1ccccc1)C(=O)N1CCCc2ccccc21 (stereo unspecified) | -5% | -22% | 10µM* | -47% | 10µM*
CC(C)(C)OC(=O)N1CCC(NC(=O)c2nc[nH]c2C(=O)NC2CCN(C(=O)OC(C)(C)C)CC2)CC1 | 3% | 0% | 3.7µM* | · | 3.7µM*
COc1cccc(NC(=O)CN(C)C(=O)c2cc(-c3ccc(C)o3)nc3ccccc23)c1 | -6% | -2% | 12µM* | · | 9.3µM*
CCOC(=O)c1nc(Nc2ccc(C(=O)O)cc2)c2ccccc2n1 | -9% | -2% | 1% | 5% | 30%
Cc1ccc(C(=O)NC(=S)NCc2cccnc2)cc1C | -20% | 14% | ? | · | 9.3µM*
CCOc1ccc2nc(NC(=O)CN3CCN(CC)CC3)sc2c1 | 1% | 0% | -2% | 16% | -24%
CC1(C)CC(NC(=O)C2CCN(S(=O)(=O)c3ccc(Cl)c(C(F)(F)F)c3)CC2)CC(C)(C)N1 | 8% | · | · | · | ·
O=C(CN1CCN(c2ccccc2O)CC1)Nc1cc([N+](=O)[O-])ccc1Cl | -25% | -2% | 9.3µM* | 0% | ?
O=C(Nc1ccccc1N1CCCCC1)C1CCN(C(=O)c2ccc(Cl)cc2)CC1 | 5% | -3% | ? | · | 0%
CCCC(C)C(=O)Nc1nc(C)c(-c2csc(Nc3cc(OC)ccc3OC)n2)s1 (stereo unspecified) | 13% | 2% | 6.6µM* | 27% | 9.3µM*
OC[C@@H]1CN(Cc2ccc(Cl)cc2)C[C@H](n2cnc3c(N4CCCC4)ncnc32)O1 | 0% | · | · | · | ·
Cc1cc(C(=O)NNC(=O)c2ccc(Cl)cc2)c2ccccc2n1 | -4% | 1% | 12% | · | 24%
Cn1c(-c2cccc(Br)c2)cnc1NCc1ccccc1O | -7% | -1% | ? | -12% | 5.2µM*
Cn1c(CCN2CCN(c3ccccn3)CC2)nc2cc(NS(=O)(=O)c3ccc(Cl)cc3)ccc21 | -6% | 0% | 9.3µM* | -31% | 10µM*
O=C(Nc1nc2ccccc2n1CCN1CCCCC1)c1ccco1 | -7% | -2% | 3% | 1% | ?
Cn1cc(C(=O)NCC2COc3ccccc3O2)c(=O)c2cc(S(=O)(=O)N3CCCCC3)ccc21 (stereo unspecified) | 26% | 14% | 12µM* | 13% | ·
CC(C)C[C@H](NC(=O)c1nc[nH]c1C(=O)N[C@@H](CC(C)C)C(=O)OCc1ccccc1)C(=O)OCc1ccccc1 | -7% | -4% | ? | -3% | 12µM*
Cn1c2ccccc2c2cc(/C=N/NC(=O)c3cc(O)cc(O)c3)ccc21 | -1% | ? | ? | -42% | ?
Cc1ccc(OCC(O)Cn2c(=N)n(Cc3ccccc3)c3ccccc32)cc1 (stereo unspecified) | 24% | -3% | · | -31% | 3.7µM*
